Source: PubChem BioAssay
Compounds with a hit are over-represented: about 19% of the library has one in this group of screens.
IL1B secr inh: qHTS for Inhibitors of Inflammasome Signaling: IL-1-beta AlphaLISA Primary Screen; 360,000 tested, 4.7% active; THP-1 LPS/ATP IL-1B secretion, AlphaLISA, 16 h; hits give low values; AID 743279, 2014; activity change, % at 57.5 µM; in the data active = activity change below about -50%; inconclusive = mostly about -30% to -49%
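THP-1 cells pretreated 1 hr with compounds (up to 57.5 uM final), then stimulated with LPS (250 ng/mL final) plus ATP (1.25 mM final); secreted IL-1B measured by AlphaLISA after 16 hr, decreased signal indicating inhibition.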
HT1080 IDH1KD tx: qHTS for induction of synthetic lethality in tumor cells producing 2HG: qHTS for the HT-1080-IDH1KD cell line | HT-1080 IDH1 knockdown viability, ATP luminescence, 48 h | Potency, µM (series often up to 46.1 µM), for the others: at the highest dose activity, negative = toxicity, actives largely listed as cytotoxic | 360,000 tested, 2% active;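 note: potency is the fitted concentration of half-maximal effect; 0% = DMSO wells and -100% = cell-free medium wells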
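In this qHTS, HT-1080 cells depleted of IDH1 are exposed for 48 h at 37 °C to compound titrations. Toxicity is scored from CellTiter-Glo luminescence, with DMSO as full viability and medium alone as none.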
ELG1 DNA repair: qHTS screen for small molecules that inhibit ELG1-dependent DNA repair in human embryonic kidney (HEK293T) cells expressing luciferase-tagged ELG1; HEK293T ELG1-luciferase reporter, luminescence, 16 h; DNA damage induced by 5-fluorouridine; Potency, µM (titrated, usually from 46.1 µM), for the others: at the highest dose activity change, negative = inhibition, hits mostly inhibitors; 330,000 tested, 2.3% active; AID 504467, 2011; note: potency is the fitted concentration of half-maximal effect; nearly all actives have a fitted effect of over 55% in size
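DMSO vehicle served as the neutral condition. Each well held 2,000 cells given 5-fluorouridine plus compound; after 16 hr at 37 °C/5% CO2, ONE-Glo was added and luciferase measured 30 min later.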
HT1080NT lethal: qHTS for induction of synthetic lethality in tumor cells producing 2HG: qHTS for the HT-1080-NT fibrosarcoma cell line. HT-1080-NT fibrosarcoma viability, CellTiter-Glo ATP luminescence, 48 h. Potency, µM (top dose mostly 46.1 µM), for the others: at the highest dose activity, negative = less viability, usual class: cytotoxic. 360,000 tested, 1.6% active. AID 686970, 2013;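 note: NT is the 2HG producing partner of a matched IDH1 knockdown line; potency is the fitted concentration of half-maximal effect; 0% = DMSO-treated cells and -100% = media-only wells without cells; nearly all actives have a fitted effect of over 55% in size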
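Compounds were tested in concentration-response format on HT-1080-NT cells for 48 hours at 37 degrees C. Cell viability came from CellTiter-Glo luminescence; curves were classified by r2, response magnitude and activity.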
TDP1 cell noCPT: qHTS for Inhibitors of human tyrosyl-DNA phosphodiesterase 1 (TDP1): qHTS in cells in absence of CPT; DT40 Tdp1-/- hTDP1 cells, no CPT, ATP luminescence, 48 h; Potency, µM (doses to about 46.2 µM), for the others: at the top dose activity change, negative = growth inhibition, hits mostly inhibitors; 420,000 tested, 15% active; note: potency is the fitted concentration of half-maximal effect; nearly all actives have a fitted effect of over 55% in size
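Growth of hTDP1-complemented DT40 Tdp1-knockout cells is measured by ATP luminescence after at least 48 hr compound exposure at 37 °C, with DMSO substituting for the 20 nM CPT used in the parallel screen.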
DT40 TDP1 CPT: qHTS for Inhibitors of human tyrosyl-DNA phosphodiesterase 1 (TDP1): qHTS in cells in presence of CPT | chicken DT40 Tdp1-/-;hTDP1 cells + 20 nM CPT, ATP luminescence, 48 h | Potency, µM (highest dose often 46.2 µM), without a hit: at the highest dose activity change, negative = growth inhibition, hits mostly inhibitors | 420,000 tested, 12% active | AID 686979, 2013; note: potency is the fitted concentration of half-maximal effect; nearly all actives have a fitted effect of over 55% in size
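Chicken DT40 Tdp1-/- cells stably complemented with human TDP1 were seeded at 400 cells/well in medium containing 20 nM camptothecin, exposed to pin-transferred compounds, and grown at 37 °C for at least 48 hr. Viability was read as ATP luminescence.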
The depositor's hits bear a star; ? = inconclusive; . = no result given; [ ] = remark or other dose. Unless noted, calls come from the whole dose curve; as a rule, active = well fitted curve in the direction sought with a large enough effect; inconclusive = small, poorly fitted or top-dose-only effect, or another doubt; inactive = no such curve, though single readings can be large; an effect the other way counts as inactive or inconclusive. Unless noted, % is set by controls: 0 for no effect and ±100 for the full control effect.

SMILES | IL1B secr inh | HT1080 IDH1KD tx | ELG1 DNA repair | HT1080NT lethal | TDP1 cell noCPT | DT40 TDP1 CPT
COc1ccc(-n2ncc(C(=O)N3CCN(c4ccccn4)CC3)c2C2CCN(C(=O)OC(C)(C)C)CC2)cc1 | . | . | . | . | 21µM* | ?
O=C(c1cc([N+](=O)[O-])ccc1Cl)N1CCc2ccccc21 | -18 | -16% | -2% | -4% | -28% | -22%
CC(C)C(=O)C1=Cc2cccc([N+](=O)[O-])c2OC1N1CCOCC1 (stereo unspecified) | -60* | -7% | 19% | -5% | ? | ?
O=C(NCc1cccc(F)c1)c1ccccc1NC(=O)c1nsc2ccccc12 | . | . | . | . | 23µM* | ?
COc1cc(OC)c(NC(=O)c2ccc3nc(C(C)C)oc3c2)cc1Cl | . | . | . | . | 18µM* | 9.2µM*
COc1cc(-c2nc3cnccn3c2Nc2ccc(C)cc2)ccc1O | 65 | 16µM* | ? | ? | ? | ?
O=C(CSc1nnc(-c2cccnc2)o1)Nc1ccccc1Br | 7 | 22% | ? | 24% | 8% | -17%
Cc1ccc(S(=O)(=O)Nc2ccc3cc([N+](=O)[O-])ccc3c2[N+](=O)[O-])cc1 | -6 | ? | . | 2.6µM* | 23µM* | ?
C[C@]12c3[nH]c4ccc(Cl)cc4c3CCN1C(=O)[C@@H](CC(=O)NCc1ccco1)C[C@@H]2C(=O)N1CCCCC1 | -55* | ? | ? | -11% | 5.8µM* | 6.5µM*
CS(=O)(=O)N(CC(=O)NCCSCc1ccccc1Cl)c1ccc(F)cc1 | -11 | -2% | 1% | -3% | ? | ?
Cc1cccc(CNc2ncncc2-c2cccnc2)c1 | . | . | . | . | -11% | -6%
COc1ccccc1-c1cccc(-c2nc(C(=O)Nc3nccs3)cc3c2[C@@H](CCO)N(C(=O)CC2CC2)C3)c1 | ? | 2% | . | -11% | 12µM* | 18µM*
COc1ccc(CNC(=O)C2CCCN(Cc3nc(-c4cccc(C)c4)oc3C)C2)cc1 (stereo unspecified) | ? | -22% | ? | -21% | 13µM* | 13µM*
CN1C(C(=O)N2CCc3ccccc3C2)=CC(c2ccc(F)cc2)=NS1(=O)=O | 17 | -1% | 1% | -17% | 26µM* | ?
COc1ccc2[nH]cc(C(=O)NCCc3ccccc3)c(=O)c2c1 | -9 | 0% | -9% | -6% | 18µM* | -26%
COc1ccc(-n2c(=O)cnc3cnc(Oc4ccccc4)nc32)cc1 | . | . | . | . | ? | -6%
CCc1ccc(NC(=O)CSc2nc3c(sc4ccccc43)c(=O)n2CCN(CC)CC)cc1 | . | . | . | . | 9.2µM* | 15µM*
O=C(NCc1ccco1)C(Cc1ccccc1)N1C(=O)c2ccccc2C1=O (stereo unspecified) | 25 | 17% | 15% | 20% | -20% | 21µM*
COC(=O)c1cccc(C23CC4(C2)[C@H](CN(Cc2ccc(-c5ccccc5)cc2)[C@@H]4c2ccccc2)C3c2ccccc2)c1 (stereo partly specified) | 15 | 0% | 1% | 4% | ? | -15%
c1ccc(COc2ccc(OCCCNC3CCCC3)cc2)cc1 | -96* | ? | ? | 23µM* | 21µM* | ?
COc1ccc(C2Nc3ccc(NC(=O)CO)cc3C(=O)N2Cc2cccc(Cl)c2)cc1COc1ccc(NC(C)=O)cc1 (stereo unspecified) | . | ? | . | ? | 11µM* | ?
COC(=O)C1CCN(Cc2ccc3c(c2)CN(C(=O)c2ccnn2C)CCO3)CC1 | . | . | . | . | -3% | 1%[9.04 µM]
Cc1cc2c(NCC(C)O)ncnc2s1 (stereo unspecified) | 18 | 1% | . | 30% | -23% | -23%
COc1ccccc1OCC(=O)NNc1c2ccccc2nc2ccccc12 | ? | -10% | ? | -10% | 18µM* | ?
CCN(CC)CCCNc1oc(-c2ccccc2[N+](=O)[O-])nc1C#N | 13 | 8% | 1% | 13% | -5% | -2%
SMILES | IL1B secr inh | HT1080 IDH1KD tx | ELG1 DNA repair | HT1080NT lethal | TDP1 cell noCPT | DT40 TDP1 CPT
N#CC1=C(Nc2ccccc2Cl)SC(c2ccncc2)NC1=O (stereo unspecified) | -12 | 24% | . | 16% | 2% | -20%
CN(C(=O)COC(=O)/C=C/c1ccc2ccccc2n1)c1c(N)n(Cc2ccccc2)c(=O)[nH]c1=O | -56* | 6% | ? | 0% | ? | ?
N#CC(C(=O)NC1CCCCC1)=C1CCCCCC1 | 17 | 9% | -3% | 4% | -12% | 0%
CCOC(=O)c1cnc(Nc2nc3ccccc3o2)nc1C | -12 | 3.5µM* | ? | 2.8µM* | 3.2µM* | 3.2µM*
Cc1nn(C)c(C(=O)Sc2ccccc2)c1[N+](=O)[O-] | -13 | ? | 0% | -22% | 23µM* | ?
COc1ccc(C(O)c2ncc(-c3ccccc3OC)[nH]2)cc1F (stereo unspecified) | 24 | 12% | . | 0% | -26% | -1%
CCCCC | . | . | . | . | 0% | -10%
Nc1nc2ccccc2[nH]1 | -3 | 7% | 1% | 2% | 9% | 17%
CCOc1ccc(NC(=O)CN(C)C(=O)/C=C/c2ccco2)cc1OCC | -6 | 0% | 0% | 9% | 1% | -10%
COc1ccc2c(c1)c1c(c(=O)n(-c3cccc(C)c3)c(=O)n1CC(=O)NCCC1=CCCCC1)n2C | . | . | . | . | -27% | -12%
CCOC(=O)c1c(N2C(=O)CC(Sc3ccccc3C(=O)O)C2=O)sc2c1CCCC2 (stereo unspecified) | -10 | -16% | -7% | 6% | 15µM* | 15µM*
CCCCCC(=O)O[C@]1(C(C)=O)CC[C@H]2[C@@H]3CCC4=CC(=O)CC[C@]4(C)[C@H]3CC[C@@]21C | 0 | ? | 12% | ? | 18µM* | 26µM*
